According to PubChem BioAssay (NCI):
This is part of a sample that, as a whole, favours compounds with a hit. Of some 83,000 tested, about 20% had one in any assay.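 Plates (96-well) were seeded with cells, treated with compound at one concentration, and incubated for 48 hours before percent growth was determined.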 A number with no mark means an inactive call. Active and inactive are the calls of the source. Rule for the calls: active = growth percent below 10; inactive = the rest.

Key:
Experiment in all cases: NCI-60 one-dose screen, 48 h (100 = growth as untreated, 0 = no growth, -100 = all killed)
Conditions in all cases: 10 µM
[1] = tested on: SN12C renal
[2] = tested on: UO-31 renal
[3] = tested on: TK-10 renal
[4] = tested on: ACHN renal
[5] = tested on: CAKI-1 renal
[6] = tested on: A498 renal
[7] = tested on: CCRF-CEM leukemia
[8] = tested on: MOLT-4 leukemia
[9] = tested on: SR leukemia
[10] = tested on: RPMI-8226 leukemia
[11] = tested on: OVCAR-8 ovarian
[12] = tested on: OVCAR-5 ovarian
[13] = tested on: OVCAR-4 ovarian
[14] = tested on: SK-OV-3 ovarian
[15] = tested on: IGROV1 ovarian
[16] = tested on: OVCAR-3 ovarian
[17] = tested on: HS 578T breast
[18] = tested on: NCI/ADR-RES ovarian
[19] = tested on: T-47D breast

SMILES	growth [1]	growth [2]	growth [3]	growth [4]	growth [5]	growth [6]	growth [7]	growth [8]	growth [9]	growth [10]	growth [11]	growth [12]	growth [13]	growth [14]	growth [15]	growth [16]	growth [17]	growth [18]	growth [19]
O=C(c1cccs1)c1ccccc1Cc1ccccc1	96.4%	80.3%	94.5%	100%	89.6%	58.4%	93.7%	92.5%	93.1%	100%	99%	124%	96.9%	101%	99.2%	110%	106%	103%	95%
CC(=O)N1N=C(c2ccc(Cl)cc2)CC1c1sc(Cl)nc1Cl (centres undefined)	69.6%	40.9%	68.8%	105%	75.9%	9.27% (active)	93.4%	77.6%	58.5%	87.5%	78%	96.9%	66.4%	83.2%	59.1%	75.6%	98.2%	80.7%	75.1%
COc1cc(Cl)cc(-c2nn(-c3cccc(NC(=O)Nc4cc(C(F)(F)F)cc(C(F)(F)F)c4)c3)cc2-c2ccncc2)c1	9.32% (active)	-0.18% (active)	30.3%	10.3%	8.99% (active)	-21.6% (active)	-22% (active)	-24.6% (active)	-37.9% (active)	-17.5% (active)	-2.46% (active)	21.6%	11.9%	6.84% (active)	23%	-1.62% (active)	5.82% (active)	2.37% (active)	6.56% (active)
Cc1cccc2c1O/C(=C\c1ccc([N+](=O)[O-])o1)C2=O	-17.5% (active)	-62.6% (active)	-88.2% (active)	-81.9% (active)	-3% (active)	49%	-26.4% (active)	-14.7% (active)	2.46% (active)	-34.7% (active)	-7.67% (active)	-20.8% (active)	-82.4% (active)	45.1%	-34.7% (active)	-85.7% (active)	-23.2% (active)	10.5%	-26% (active)
N=C(N)c1ccc(-c2ccc(-c3ccccc3)o2)nc1	86.6%	65.7%	111%	92.4%	83.8%	45.7%	82.5%	60%	55.6%	38.6%	92.6%	85%	75.3%	100%	95.7%	106%	131%	100%	81.5%
COc1ccc2c(c1)O/C(=C\c1ccc([N+](=O)[O-])o1)C2=O	6.92% (active)	-73.5% (active)	-33.7% (active)	6.05% (active)	-2.99% (active)	56.6%	0.117% (active)	-0.0457% (active)	7.61% (active)	-10.7% (active)	-8.18% (active)	12.4%	-1.31% (active)	67.6%	-14.2% (active)	-8.36% (active)	21.4%	16%	-0.109% (active)
N=C(N)c1ccc(-c2ccc(-c3ccco3)o2)cc1	69.3%	55%	109%	79.4%	54.5%	33.3%	60.7%	31.3%	-17.8% (active)	25.3%	76.2%	79%	62.9%	94.9%	69.7%	88.2%	83.4%	93.1%	58.7%
CC(C)(Cl)CCC1=C(Cl)C(=O)c2ccccc2C1=O	79.9%	36.5%	124%	26.3%	96%	27.4%	-33.9% (active)	-16.2% (active)	-25.3% (active)	-28.9% (active)	68%	101%	11.5%	92.6%	39.7%	22.9%	62.6%	62.9%	-38.7% (active)
COc1ccc(-c2nc(-c3nc4ccc(Cl)cc4[nH]3)c3ccccn23)cc1	52.7%	-24.8% (active)	-12.1% (active)	0.296% (active)	-13% (active)	-3.43% (active)	82.7%	74.4%	40.3%	49.3%	-27.1% (active)	82.5%	-77% (active)	-47.8% (active)	84.8%	8.15% (active)	-19.3% (active)	33.6%	64.7%
Clc1ccc(Sc2nc(NC3CC3)nc(Sc3ccc(Cl)cc3)n2)cc1	88.5%	62.3%	112%	84.6%	51.9%	83.9%	76.4%	43.8%	67.3%	62%	87.4%	92.9%	66.3%	72.8%	64.7%	85.8%	96.1%	78.3%	65%
COc1cc(NC(=O)CCSc2nc3ccc(Cl)cc3c(=O)n2Cc2ccccc2)cc(OC)c1OC	80%	74.1%	109%	45.9%	63.7%	33.5%	78.1%	60.6%	66.5%	42.5%	73.9%	88.8%	61.5%	82%	101%	93.4%	40.3%	84.3%	64.2%
CCCCCCN1C(=O)C2=C(c3ccc(Cl)cc3)Nc3c(c(C)nn3-c3ccccc3)C2c2ccccc21 (centres undefined)	91.2%	79.2%	107%	97.1%	74.5%	87.5%	85.8%	73.4%	76.3%	81.2%	92.5%	100%	90.5%	95.9%	100%	92.7%	118%	97.8%	84.5%
FC(F)(F)c1ccc2nc(-c3nc(-c4ccccc4)n4ccccc34)[nH]c2c1	53%	80.9%	94.2%	81.1%	99.9%	107%	52%	47.8%	19.6%	51.6%	17.3%	85.6%	-3.4% (active)	52.8%	67.7%	79.1%	103%	44.4%	48.3%
COc1cc(C2CC(c3ccc(Nc4ccnc5cc(Cl)ccc45)cc3)=NN2c2ccc(Cl)cc2)cc(OC)c1OC (centres undefined)	59.5%	18.4%	64.1%	38%	18.6%	52.3%	28%	31.5%	12.2%	44.7%	53.8%	80.6%	69.7%	79.2%	57.5%	38%	61.6%	29.6%	41.3%
COc1ccc(-c2nn(-c3cccc(NC(=O)c4cc(C(F)(F)F)cc(C(F)(F)F)c4)c3)cc2-c2ccncc2)cc1Cl	78.1%	43%	85.5%	66.2%	50.1%	39.7%	64.4%	69.5%	36.3%	47.7%	66.4%	87.4%	76.4%	75.2%	77.2%	54.1%	71.5%	59.9%	51.5%
COc1cc(Cl)cc(-c2nn(-c3cccc(NC(=O)c4ccc(Cl)c(Cl)c4)c3)cc2-c2ccncc2)c1	69.6%	43.5%	104%	63.9%	63.6%	-0.943% (active)	59.2%	54.9%	43.6%	46%	58.4%	79.2%	58.6%	80.1%	71.6%	53.4%	63.6%	61.4%	63.2%
